Source: PubChem BioAssay (NCATS)
Inconclusive results are not listed. Values without a mark were called inactive. Activity calls are given as the source filed them. The call rests on the fitted dose curve; in most records, active means well fitted inhibition curve with a large enough effect; inconclusive means small, poorly fitted or top-dose-only effect; inactive means no such curve, though single readings can be large or run the other way.

Each compound was assayed on Zika virus NS2B-NS3 protease (unlinked complex) (assay: Primary screen GU Rhodamine qHTS for Zika virus inhibitors: Unlinked NS2B-NS3 protease assay (AID 1347159; further: nearly all actives have a fitted effect of over 60% in size)). Settings: Recombinant ZIKV NS2B-NS3 protease, Rhodamine110 substrate fluorescence; series mostly up to 107 µM; activity change, negative = inhibition: at the top concentration.
In short: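 Buffer 10 mM Tris-HCl pH 8.0, 0.01% Tween 20. Unlinked protease 25 nM; compound preincubation 15 min, RT, protected from light. Substrate Rhod110, 1.5 microM; ~15% conversion in 15 min.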
On the % scale 0 is the no-effect control and ±100 the full control effect; potency means the concentration at half of the fitted maximal effect.

Row | SMILES | activity change, negative = inhibition | Potency
1 | CC(=O)NC(C(=O)OC1CCC(C)(C)C2CC=C3C(=O)OCC3(O)C12C)C(C)C (centres undefined) | -6.8% [at 57.1 µM] | –
2 | C=CC(C)(O)CC/C=C(\C)C(=O)OCC1OC(OC2CCC3(C)C(CCC4(C)C3CC=C3C5CC(C)(C)C(O)CC5(C(=O)O)CCC34C)C2(C)C)C(O)C(OC2OC(CO)C(O)C(OC3OC(CO)C(O)C(OC4OC(COC5OC(CO)C(O)C(O)C5O)C(O)C(O)C4O)C3O)C2O)C1O (centres undefined) | 5.91% [at 19.1 µM] | –
3 | CC1OC(OC2C(O)C(C(=O)O)OC(OC3CCC4(C)C(CCC5(C)C4C=CC4=C6CC(C)(C)CC(O)C6(C)CCC45C)C3(C)C)C2OC2OCC(O)C(O)C2O)C(O)C(O)C1O (centres undefined) | – | 3.55 µM (active)
4 | Cc1ccc2c(c1)C=Cc1cc(C)ccc1C2c1cn(Cc2ccc(C(=O)Nc3nn[nH]n3)o2)c(=O)[nH]c1=S | – | 3.16 µM (active)
5 | CC(C)(O)c1ccc2c(c1)C(=O)CC1[C@](C)(CO)CCC[C@]21C (some centres undefined) | – | 31.6 µM (active)
6 | C[C@@H]1O[C@@H](O[C@H]2[C@H](OC(=O)C34CCC(C)(C)CC3C3=CCC5C6(C)CC(O)C(O[C@@H]7O[C@H](CO)[C@@H](O)[C@H](O)[C@H]7O)C(C)(C(=O)O)C6CCC5(C)C3(CO)CC4)O[C@H](C)[C@H](O)[C@@H]2O)[C@H](O)[C@H](O)[C@H]1O[C@@H]1OC[C@@H](O)[C@H](O)[C@H]1O (some centres undefined) | -18.8% [at 32.5 µM] | –
7 | CC(C)NC[C@H](O)COc1ccc(CCOCC2CC2)cc1 | 0% | –
8 | C=Cc1cc(O)cc2nc(-c3ccc(O)c(F)c3)oc12 | – | 35.5 µM (active)
9 | O=C(O)c1cc(O[C@@H]2O[C@H](CO[C@@H]3OC[C@@H](O)[C@H](O)[C@H]3O)[C@@H](O)[C@H](O)[C@H]2O)c2ccccc2c1O | -17.1% [at 57.1 µM] | –
10 | COc1cccc(-c2ccc([C@@H](Oc3cc(-c4ccc(C[C@H](N)C(=O)O)cc4)nc(N)n3)C(F)(F)F)cc2)c1 | – | 22.4 µM (active)
11 | COC(=O)CC1(O)C(=O)Nc2ccccc21 (centres undefined) | 1.6% | –
12 | COc1ccc2c(c1)O[C@H](O[C@@H]1O[C@H](CO)[C@@H](O)[C@H](O)[C@H]1O)C(=O)N2 | -9.28% | –
13 | C=C1CC2(C(=O)O)CC1CCC2C1(C)CCCC2(C)C(=O)OC(O)C21 (centres undefined) | -4.22% | –
14 | O=C(O[C@@H]1O[C@H](CO)[C@@H](O)[C@H](O)[C@H]1O)c1c(O)cc(O)cc1/C=C/c1ccccc1 | 3.68% [at 57.1 µM] | –
15 | C=C(C)[C@@H]1CC[C@](C)(O)[C@@H](OC(=O)c2ccccc2)C1 | 71.1% | –
16 | CC(=O)c1c(O)cc2cccc3c2c1CC(C)(O)O3 (centres undefined) | – | 35.5 µM (active)
17 | C[C@@H]1CC[C@H]2C(C)(C)[C@H](O)[C@H](O)C[C@]2(C)[C@@]12Cc1c(O)cc3c(c1O2)CNC3=O | -8.21% | –
18 | O=C(c1ccc(NS(=O)(=O)c2cccc3cccnc23)cc1)N1CCN(CC2CC2)CC1 | 5.54% | –
19 | C[C@@H]1CC[C@]2(C)C(C[C@@H](O)[C@H](O)[C@]23CO3)[C@@]1(C)CCc1ccoc1 (some centres undefined) | -9.12% | –
